Assay results reported in PubChem BioAssay (EPA / NIEHS).
Results filed as inconclusive are left out. Calls of active or inactive are those of the source. The calls were made as follows, unless noted: active = hit-call score of the fitted dose curve at least 0.9, where 1 is the maximum; inactive = score below 0.9.

Legend:
[1] = BSK_4H_Eotaxin3: BioMAP Diversity Plus: 4H Assay for Eotaxin 3 Biomarker Activity (AID 2283000); settings: primary human endothelial cells (HUVEC); actives raise or lower the signal
Procedure, shortened: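 Endothelial primary cells (human umbilical vein) exposed to compound for 24 h. ELISA detection of Eotaxin-3.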

[2] = biological target: human Peroxisome Proliferator-activated Receptor alpha (PPARa), PPARA (gene 5465) (UniProt Q07869); experiment: ATG_PPARa_TRANS: Attagene TRANS-FACTORIAL HepG2 Assay for human Peroxisome Proliferator-activated Receptor alpha (PPARa) (AID 2283001; active = hit-call score of the fitted dose curve at least 0.9, where 1 is the maximum;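 as to AC50: potency for gain of reporter signal over DMSO so agonist or activator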)
human Peroxisome Proliferator-activated Receptor alpha (PPARa), PPARA (gene 5465), sequence (Q07869 whole entry, looked up, the tested form may be a part): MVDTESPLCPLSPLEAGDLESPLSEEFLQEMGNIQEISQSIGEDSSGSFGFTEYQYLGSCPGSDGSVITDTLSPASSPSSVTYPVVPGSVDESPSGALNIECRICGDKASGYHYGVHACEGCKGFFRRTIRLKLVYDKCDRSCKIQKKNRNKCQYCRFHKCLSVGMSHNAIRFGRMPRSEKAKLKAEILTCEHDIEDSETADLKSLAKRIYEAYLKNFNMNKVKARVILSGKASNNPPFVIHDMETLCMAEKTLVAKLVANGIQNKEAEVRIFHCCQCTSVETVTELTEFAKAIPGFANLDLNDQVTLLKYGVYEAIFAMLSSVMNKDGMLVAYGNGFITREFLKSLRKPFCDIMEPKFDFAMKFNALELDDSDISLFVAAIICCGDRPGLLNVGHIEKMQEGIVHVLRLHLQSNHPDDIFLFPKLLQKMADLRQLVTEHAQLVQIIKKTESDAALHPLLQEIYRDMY
Procedure, shortened: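 Measures transcriptional activity of an exogenous chimeric PPARa-Gal4 protein in transiently transfected HepG2 cells after 24 h dosing. Reporter mRNA quantified via RT-PCR and capillary electrophoresis; DMSO served as negative control.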

[3] = read-out: Intercellular Adhesion Molecule 1 (ICAM1), ICAM1 (gene 3383); experiment: BSK_3C_ICAM1: BioMAP Diversity Plus: 3C Assay for Intercellular Adhesion Molecule 1 (ICAM1) Biomarker Activity (AID 2283003); settings: primary human endothelial cells (HUVEC); actives raise or lower the signal
Procedure, shortened: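 Human vascular endothelial primary cells, 3C conditions, 24 h treatment. ICAM-1 by ELISA.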

[4] = biological target: human Retinoic Acid Receptor beta (RARb), RARB (gene 5915) (UniProt P10826); experiment: ATG_RARb_TRANS: Attagene TRANS-FACTORIAL HepG2 Assay for human Retinoic Acid Receptor beta (AID 2283004; active = hit-call score of the fitted dose curve at least 0.9, where 1 is the maximum)
Procedure, shortened: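 HepG2, transient MRTU transfection, NR–Gal4 chimera, 24 h treatment; RT-PCR plus CE fluorescence detection of reporter mRNA; gain of signal vs DMSO.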

[5] = BSK_3C_Proliferation: Cell Proliferation Assessment in the BioMAP Diversity Plus: 3C Assay (AID 2283006); settings: primary human endothelial cells (HUVEC);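 as to AC50: potency may reflect either rise or fall in cell number versus DMSO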
Procedure, shortened: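 Proliferation of human vascular endothelial primary cells after 48 h dosing, quantified as SRB-stained protein at 560 nm relative to DMSO.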

[6] = biological target: Peroxisome proliferator-activated receptor gamma (Homo sapiens) (UniProt P37231); experiment: ATG_PPARg_TRANS: Attagene TRANS-FACTORIAL HepG2 Assay for human Peroxisome Proliferator-activated Receptor-gamma (PPARg) (AID 2283007; active = hit-call score of the fitted dose curve at least 0.9, where 1 is the maximum)
Peroxisome proliferator-activated receptor gamma (Homo sapiens), sequence (P37231 whole entry, looked up, the tested form may be a part): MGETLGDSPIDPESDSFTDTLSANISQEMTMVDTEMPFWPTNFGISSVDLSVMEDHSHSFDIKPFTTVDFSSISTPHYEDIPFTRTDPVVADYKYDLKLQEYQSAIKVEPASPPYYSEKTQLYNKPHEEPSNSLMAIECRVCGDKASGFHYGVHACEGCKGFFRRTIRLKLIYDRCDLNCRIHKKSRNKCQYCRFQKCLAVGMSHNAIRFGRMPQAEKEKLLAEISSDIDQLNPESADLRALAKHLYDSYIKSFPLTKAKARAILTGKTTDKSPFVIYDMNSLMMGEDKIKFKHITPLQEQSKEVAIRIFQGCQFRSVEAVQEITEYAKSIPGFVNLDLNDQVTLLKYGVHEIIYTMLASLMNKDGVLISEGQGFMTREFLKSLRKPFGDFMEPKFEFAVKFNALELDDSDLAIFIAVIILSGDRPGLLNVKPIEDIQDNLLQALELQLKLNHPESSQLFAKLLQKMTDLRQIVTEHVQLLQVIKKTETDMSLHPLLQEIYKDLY
Procedure, shortened: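 HepG2 cells are transiently transfected with GAL4-UAS reporter units driven by chimeric NR-Gal4 fusions and dosed for 24 h. Reporter mRNA is quantified by RT-PCR, 6-FAM labelling, HpaI digestion and capillary electrophoresis. Induction is scored against DMSO.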

[7] = biological target: Nuclear receptor subfamily 1 group I member 2 (Homo sapiens) (UniProt O75469); experiment: ATG_PXR_TRANS: Attagene TRANS-FACTORIAL HepG2 Assay for human Pregnane X Receptor (PXR) (AID 2283008; active = hit-call score of the fitted dose curve at least 0.9, where 1 is the maximum)
Nuclear receptor subfamily 1 group I member 2 (Homo sapiens), sequence (O75469 whole entry, looked up, the tested form may be a part): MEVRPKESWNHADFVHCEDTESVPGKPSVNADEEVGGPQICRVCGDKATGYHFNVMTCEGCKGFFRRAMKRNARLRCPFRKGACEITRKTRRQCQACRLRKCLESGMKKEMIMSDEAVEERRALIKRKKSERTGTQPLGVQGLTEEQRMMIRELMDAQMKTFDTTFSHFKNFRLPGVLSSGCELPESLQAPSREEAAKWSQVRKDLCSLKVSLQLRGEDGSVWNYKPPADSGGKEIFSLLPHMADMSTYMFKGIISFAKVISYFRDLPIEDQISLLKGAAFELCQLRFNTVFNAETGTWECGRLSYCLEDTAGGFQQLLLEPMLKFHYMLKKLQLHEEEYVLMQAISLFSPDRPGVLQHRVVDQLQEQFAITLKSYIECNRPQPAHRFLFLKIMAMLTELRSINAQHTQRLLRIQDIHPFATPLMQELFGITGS
Procedure, shortened: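 Fluorescence intensity of FAM-labelled, HpaI-digested reporter amplicons, separated by capillary electrophoresis, quantifies induction. HepG2 cells with PXR-Gal4 trans-reporter system were exposed 24 h; DMSO defines baseline.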

[8] = biological target: human Retinoic Acid Receptor gamma (RARg), RARG (gene 5916) (UniProt P13631); experiment: ATG_RARg_TRANS: Attagene TRANS-FACTORIAL HepG2 Assay for human Retinoic Acid Receptor gamma (RARg) (AID 2283009; active = hit-call score of the fitted dose curve at least 0.9, where 1 is the maximum)
human Retinoic Acid Receptor gamma (RARg), RARG (gene 5916), sequence (P13631 whole entry, looked up, the tested form may be a part): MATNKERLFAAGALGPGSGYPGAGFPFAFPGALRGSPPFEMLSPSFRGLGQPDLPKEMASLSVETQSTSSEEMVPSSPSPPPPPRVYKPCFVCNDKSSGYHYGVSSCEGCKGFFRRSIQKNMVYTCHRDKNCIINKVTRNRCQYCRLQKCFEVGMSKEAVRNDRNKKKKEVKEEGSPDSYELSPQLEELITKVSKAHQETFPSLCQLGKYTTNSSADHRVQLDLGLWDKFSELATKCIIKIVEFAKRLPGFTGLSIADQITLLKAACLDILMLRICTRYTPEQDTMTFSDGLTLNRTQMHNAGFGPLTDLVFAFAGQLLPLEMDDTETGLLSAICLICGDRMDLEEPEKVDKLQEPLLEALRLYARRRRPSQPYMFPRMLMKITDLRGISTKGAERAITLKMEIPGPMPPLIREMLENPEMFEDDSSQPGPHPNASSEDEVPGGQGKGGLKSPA
Procedure, shortened: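 HepG2, RARg-GAL4 TRANS system, 24 h exposure; reporter mRNA by RT-PCR + CE fluorescence; increase over DMSO.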

[9] = biological target: human RAR-related Orphan Receptor gamma (RORg), RORC (gene 6097) (UniProt P51449); experiment: ATG_RORg_TRANS: Attagene TRANS-FACTORIAL HepG2 Assay for human RAR-related Orphan Receptor gamma (RORg) (AID 2283011; active = hit-call score of the fitted dose curve at least 0.9, where 1 is the maximum)
human RAR-related Orphan Receptor gamma (RORg), RORC (gene 6097), sequence (P51449 whole entry, looked up, the tested form may be a part): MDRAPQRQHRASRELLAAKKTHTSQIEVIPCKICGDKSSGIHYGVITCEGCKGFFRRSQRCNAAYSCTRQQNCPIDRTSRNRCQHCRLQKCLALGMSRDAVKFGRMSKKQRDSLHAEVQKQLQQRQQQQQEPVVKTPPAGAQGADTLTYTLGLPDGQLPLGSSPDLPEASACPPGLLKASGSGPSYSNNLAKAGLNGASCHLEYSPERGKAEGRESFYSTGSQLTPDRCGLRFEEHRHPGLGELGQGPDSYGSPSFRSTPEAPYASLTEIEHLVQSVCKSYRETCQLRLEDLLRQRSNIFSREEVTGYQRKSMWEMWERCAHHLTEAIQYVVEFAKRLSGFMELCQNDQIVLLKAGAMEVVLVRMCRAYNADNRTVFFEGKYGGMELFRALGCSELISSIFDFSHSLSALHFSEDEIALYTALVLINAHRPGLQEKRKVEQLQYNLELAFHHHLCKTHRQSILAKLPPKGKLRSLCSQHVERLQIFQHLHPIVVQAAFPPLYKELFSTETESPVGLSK
Procedure, shortened: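 Activity is scored as increase in GAL4-UAS reporter mRNA over DMSO, detected by fluorescent RT-PCR and capillary electrophoresis in HepG2 cells transiently expressing a RORg-Gal4 chimera, 24 h after dosing.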

[10] = biological target: Retinoic acid receptor RXR-alpha (Homo sapiens) (UniProt P19793); experiment: ATG_RXRa_TRANS: Attagene TRANS-FACTORIAL HepG2 Assay for human Retinoid X Receptor alpha (RXRa) (AID 2283012; active = hit-call score of the fitted dose curve at least 0.9, where 1 is the maximum)
Retinoic acid receptor RXR-alpha (Homo sapiens), sequence (P19793 whole entry, looked up, the tested form may be a part): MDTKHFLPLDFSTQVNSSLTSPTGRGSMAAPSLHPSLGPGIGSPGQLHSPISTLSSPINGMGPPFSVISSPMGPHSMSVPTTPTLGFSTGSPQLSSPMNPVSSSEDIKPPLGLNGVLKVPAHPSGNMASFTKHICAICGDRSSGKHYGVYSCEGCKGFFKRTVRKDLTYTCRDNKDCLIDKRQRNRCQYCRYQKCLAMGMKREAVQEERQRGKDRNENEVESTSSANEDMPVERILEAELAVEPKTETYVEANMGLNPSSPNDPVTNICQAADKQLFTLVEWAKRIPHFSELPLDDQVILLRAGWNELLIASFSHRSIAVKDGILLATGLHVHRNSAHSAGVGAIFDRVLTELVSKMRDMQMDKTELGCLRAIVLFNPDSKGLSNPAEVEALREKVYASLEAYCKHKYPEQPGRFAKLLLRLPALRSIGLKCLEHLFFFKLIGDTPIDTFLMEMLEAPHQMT
Procedure, shortened: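 Cells (HepG2) carried transiently transfected GAL4-responsive reporter units. Following a 24 h chemical incubation, reporter mRNA induction was read via RT-PCR fragment analysis; DMSO served as negative control and baseline.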

[11] = read-out: E-selectin (Homo sapiens) (UniProt P16581); experiment: BSK_3C_Eselectin: BioMAP Diversity Plus: 3C Assay for Eselectin Biomarker Activity (AID 2283015); settings: primary human endothelial cells (HUVEC); actives raise or lower the signal;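 also: cell surface E-selectin protein quantified by ELISA 24 h after dosing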
Procedure, shortened: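 Human vascular endothelium from umbilical vein is exposed to test chemicals for 24 h. E-selectin levels are read by ELISA and compared with DMSO controls.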

[12] = read-out: Interleukin-1 alpha (IL1a), IL1A (gene 3552); experiment: BSK_BE3C_IL1a: BioMAP Diversity Plus: BE3C Assay for Interleukin-1 alpha (IL1a) Biomarker Activity (AID 2283016); settings: primary human bronchial epithelial cells; actives raise or lower the signal
Procedure, shortened: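 Cultures of primary human bronchial epithelial cells receive test chemical. After 24 h, IL-1a is quantified by ELISA, while parallel wells are fixed in TCA and SRB-stained for total protein. Changes in either direction are fitted relative to DMSO.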

[13] = read-out: Monocyte Chemoattractant Protein-1 (MCP1), CCL2 (gene 6347); experiment: BSK_3C_MCP1: BioMAP Diversity Plus: 3C Assay for Monocyte Chemoattractant Protein-1 (MCP1) Biomarker Activity (AID 2283017); settings: primary human endothelial cells (HUVEC); actives raise or lower the signal
Procedure, shortened: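 Endothelial cells from human umbilical vein are dosed with chemical, cultured 24 h, then assayed for MCP-1 by ELISA; both increases and decreases are modelled against DMSO controls.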

[14] = read-out: Monocyte Chemoattractant Protein-1 (MCP1), CCL2 (gene 6347); experiment: BSK_4H_MCP1: BioMAP Diversity Plus: 4H Assay for Monocyte Chemoattractant Protein-1 (MCP1) Biomarker Activity (AID 2283018); settings: primary human endothelial cells (HUVEC); actives raise or lower the signal
Procedure, shortened: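 Readout: MCP-1 ELISA on compound-treated HUVEC, sampled 24 h post-dosing. Baseline and negative control DMSO; bidirectional fit. Overt toxicity checked alongside by sulforhodamine B protein staining at time of biomarker measurement.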

[15] = read-out: Human Leukocyte Antigen - DR isotype (HLADR), HLA-DRA (gene 3122); experiment: BSK_3C_HLADR: BioMAP Diversity Plus: 3C Assay for Human Leukocyte Antigen - DR isotype (HLADR) Biomarker Activity (AID 2283019); settings: primary human endothelial cells (HUVEC); actives raise or lower the signal
Procedure, shortened: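 Endothelial cells from human umbilical vein are treated with test chemical; after 24 h, HLA-DR levels are measured by ELISA. Data are fitted in both directions using DMSO as the baseline.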

[16] = biological target: human Peroxisome Proliferator-activated Receptor delta (PPARd), PPARD (gene 5467) (UniProt Q03181); experiment: ATG_PPARd_TRANS: Attagene TRANS-FACTORIAL HepG2 Assay for human Peroxisome Proliferator-activated Receptor delta (PPARd) (AID 2283002; active = hit-call score of the fitted dose curve at least 0.9, where 1 is the maximum)
human Peroxisome Proliferator-activated Receptor delta (PPARd), PPARD (gene 5467), sequence (Q03181 whole entry, looked up, the tested form may be a part): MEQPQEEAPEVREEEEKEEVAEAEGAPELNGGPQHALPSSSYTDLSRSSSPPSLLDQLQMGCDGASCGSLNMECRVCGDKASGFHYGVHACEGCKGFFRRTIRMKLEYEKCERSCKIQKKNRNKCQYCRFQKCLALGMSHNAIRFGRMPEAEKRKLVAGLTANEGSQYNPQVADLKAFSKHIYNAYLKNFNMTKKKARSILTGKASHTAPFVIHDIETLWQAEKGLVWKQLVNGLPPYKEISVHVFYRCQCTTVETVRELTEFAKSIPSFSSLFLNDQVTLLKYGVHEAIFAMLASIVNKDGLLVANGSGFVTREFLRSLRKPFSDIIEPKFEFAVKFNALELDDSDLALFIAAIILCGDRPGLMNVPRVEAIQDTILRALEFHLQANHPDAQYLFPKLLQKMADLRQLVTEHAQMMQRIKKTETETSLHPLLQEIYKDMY
Procedure, shortened: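 Read-out: reporter mRNA induction, quantified by fluorescent RT-PCR products resolved by capillary electrophoresis. Human HepG2 liver cells carried transiently transfected Gal4-UAS reporter constructs with chimeric NR-Gal4 fusions. Cells were dosed for 24 h; DMSO served as baseline.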

[17] = biological target: human Retinoid X Receptor beta (RXRb), RXRB (gene 6257) (UniProt P28702); experiment: ATG_RXRb_TRANS: Attagene TRANS-FACTORIAL HepG2 Assay for human Retinoid X Receptor beta (RXRb) (AID 2283013; active = hit-call score of the fitted dose curve at least 0.9, where 1 is the maximum)
human Retinoid X Receptor beta (RXRb), RXRB (gene 6257), sequence (P28702 whole entry, looked up): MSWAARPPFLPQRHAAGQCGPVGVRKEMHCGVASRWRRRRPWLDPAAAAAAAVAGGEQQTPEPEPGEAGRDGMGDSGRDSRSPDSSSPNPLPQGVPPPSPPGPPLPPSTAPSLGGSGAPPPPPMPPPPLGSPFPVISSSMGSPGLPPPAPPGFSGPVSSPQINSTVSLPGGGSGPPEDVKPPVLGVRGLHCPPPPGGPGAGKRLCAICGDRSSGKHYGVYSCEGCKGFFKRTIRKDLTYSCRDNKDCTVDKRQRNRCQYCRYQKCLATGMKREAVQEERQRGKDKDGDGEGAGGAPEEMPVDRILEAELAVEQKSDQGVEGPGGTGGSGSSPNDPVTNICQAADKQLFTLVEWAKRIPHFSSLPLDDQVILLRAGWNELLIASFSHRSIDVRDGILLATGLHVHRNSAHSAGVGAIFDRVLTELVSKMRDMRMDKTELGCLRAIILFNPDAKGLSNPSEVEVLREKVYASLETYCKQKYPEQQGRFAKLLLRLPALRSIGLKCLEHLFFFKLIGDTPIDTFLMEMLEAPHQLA
Procedure, shortened: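 Multiplexed TRANS reporter assay in HepG2; 24 h dosing; reporter mRNA by RT-PCR/CE fluorescence; gain-of-signal relative to DMSO.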

[18] = biological target: Retinoic acid receptor alpha (Homo sapiens) (UniProt P10276); experiment: ATG_RARa_TRANS: Attagene TRANS-FACTORIAL HepG2 Assay for human Retinoic Acid Receptor alpha (RARa) (AID 2283005; active = hit-call score of the fitted dose curve at least 0.9, where 1 is the maximum)
Retinoic acid receptor alpha (Homo sapiens), sequence (P10276 whole entry, looked up, the tested form may be a part): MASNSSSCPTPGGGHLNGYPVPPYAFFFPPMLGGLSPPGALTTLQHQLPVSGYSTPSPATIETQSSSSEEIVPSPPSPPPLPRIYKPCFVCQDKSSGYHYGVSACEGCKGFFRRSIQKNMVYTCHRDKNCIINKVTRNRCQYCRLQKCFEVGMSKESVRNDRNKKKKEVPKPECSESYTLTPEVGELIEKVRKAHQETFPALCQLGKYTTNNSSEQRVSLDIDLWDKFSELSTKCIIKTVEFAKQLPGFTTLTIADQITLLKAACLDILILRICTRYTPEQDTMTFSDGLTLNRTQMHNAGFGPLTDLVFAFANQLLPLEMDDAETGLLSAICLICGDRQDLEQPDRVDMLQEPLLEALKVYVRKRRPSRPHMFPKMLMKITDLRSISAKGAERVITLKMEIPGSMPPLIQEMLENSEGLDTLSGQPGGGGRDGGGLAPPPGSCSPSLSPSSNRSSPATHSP
Procedure, shortened: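 HepG2 transiently transfected with multiplex GAL4-UAS reporter units including a human RARa–GAL4 chimera; 24 h compound exposure. Reporter mRNA quantified by RT-PCR, 6-FAM labeling and capillary electrophoresis; gain of signal versus DMSO.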

[19] = biological target: human RAR-related Orphan Receptor beta (RORb), RORB (gene 6096) (UniProt Q92753); experiment: ATG_RORb_TRANS: Attagene TRANS-FACTORIAL HepG2 Assay for human RAR-related Orphan Receptor beta (RORb) (AID 2283010; active = hit-call score of the fitted dose curve at least 0.9, where 1 is the maximum)
Procedure, shortened: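 In this TRANS-format test, human HepG2 cells express chimeric NR-Gal4 fusion proteins driving GAL4-UAS reporters. After 24 h dosing, reporter transcripts are measured by fluorescent RT-PCR/capillary electrophoresis, with DMSO as negative control.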

[20] = biological target: human Thyroid Receptor alpha (THRa1), THRA (gene 7067) (UniProt P10827); experiment: ATG_THRa1_TRANS: Attagene TRANS-FACTORIAL HepG2 Assay for human Thyroid Receptor alpha (THRa1) (AID 2283014; active = hit-call score of the fitted dose curve at least 0.9, where 1 is the maximum)
Procedure, shortened: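 First, HepG2 cells receive multiple GAL4-UAS reporter units and the chimeric receptor. They are then dosed for 24 h, after which RNA is reverse-transcribed, amplified, labelled, HpaI-cut and sized by capillary electrophoresis; gain relative to DMSO is scored.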

Measured: AC50

E-selectin (Homo sapiens), sequence (P16581 whole entry, looked up): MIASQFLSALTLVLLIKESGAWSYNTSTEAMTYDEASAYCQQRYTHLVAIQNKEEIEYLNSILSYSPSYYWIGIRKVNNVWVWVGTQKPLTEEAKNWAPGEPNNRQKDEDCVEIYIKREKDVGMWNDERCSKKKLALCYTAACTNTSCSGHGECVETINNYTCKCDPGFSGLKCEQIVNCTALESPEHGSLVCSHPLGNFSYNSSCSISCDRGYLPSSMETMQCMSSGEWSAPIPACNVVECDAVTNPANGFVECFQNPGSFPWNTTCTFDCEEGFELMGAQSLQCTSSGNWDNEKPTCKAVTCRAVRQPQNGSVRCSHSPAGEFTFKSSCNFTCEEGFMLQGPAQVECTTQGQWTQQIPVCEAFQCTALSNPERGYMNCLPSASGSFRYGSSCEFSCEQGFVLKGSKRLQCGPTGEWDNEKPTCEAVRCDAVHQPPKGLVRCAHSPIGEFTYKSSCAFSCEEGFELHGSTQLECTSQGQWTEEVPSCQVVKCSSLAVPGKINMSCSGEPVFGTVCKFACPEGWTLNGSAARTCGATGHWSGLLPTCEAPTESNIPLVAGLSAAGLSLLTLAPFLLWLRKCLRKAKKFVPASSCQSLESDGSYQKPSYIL

CC=Cc1ccc(O)c(OC)c1
inactive: [1] | [2] | [3] | [4] | [5] | [7] | [8] | [9] | [10] | [11] | [12] | [13] | [14] | [15]
active: [6] 61.5 µM

CCCCCCCCCCCC(=O)OC
inactive: [1] | [2] | [16] | [3] | [6] | [7] | [10] | [11] | [12] | [13] | [14] | [15]
active: [5] 20 µM | [17] 57.9 µM

Cc1oc(-c2ccccc2)nc1CCOc1cccc2c1ccn2CCC(=O)O
active: [2] 3.95 µM | [16] 4.28 µM | [7] 10.9 µM | [10] 44.9 µM | [17] 8.2 µM
inactive: [1] | [3] | [4] | [18] | [5] | [8] | [9] | [11] | [12] | [13] | [14] | [15]

CC(CO)OC(C)CO (stereo not given) (tested in a mixture with another compound)
active: [17] 13.8 µM
inactive: [1] | [2] | [3] | [5] | [7] | [10] | [11] | [12] | [13] | [14] | [15]

C=CCOC(=O)c1ccccc1C(=O)OCC=C
inactive: [1] | [2] | [3] | [18] | [5] | [6] | [7] | [8] | [19] | [10] | [17] | [11] | [12] | [13] | [14] | [15]

Cc1nc(-c2ccc3c(c2)CCN(CCC2CCC(NC(=O)/C=C/c4ccc(F)cc4)CC2)CC3)no1 (stereo not given)
inactive: [2] | [3] | [6] | [11] | [12] | [13] | [14]
active: [1] 12.9 µM | [5] 4.71 µM | [15] 5.83 µM

CCOC(=O)C(C)(C)Oc1ccc(Cl)cc1
inactive: [1] | [3] | [5] | [9] | [10] | [17] | [11] | [12] | [13] | [14] | [15]
active: [2] 37.2 µM

COC(=O)c1ccc(O)cc1
inactive: [1] | [2] | [3] | [5] | [7] | [11] | [12] | [13] | [14] | [15]
active: [17] 55.3 µM

O=C(OCCCCCOC(=O)c1ccccc1)c1ccccc1
inactive: [1] | [16] | [3] | [18] | [7] | [17] | [20] | [11] | [12] | [13] | [14] | [15]
active: [5] 29.7 µM
